Measurements reported in PubChem BioAssay (NCI).
This is part of a sample that, as a whole, favours compounds with a hit. Of some 79,000 tested, about 15% had one in any assay. Activity calls are given as the source filed them. Rule as the data show it: active = growth inhibition above about 70%; inactive = the rest.

Key:
[1] = NCI Yeast Anticancer Drug Screen. Data for the rad50 strain (AID 155);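 also: 0% = growth of vehicle-only cultures of the same strain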; conditions: S. cerevisiae rad50 strain growth inhibition, hits give high values
Summary of the method: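 Genetically altered yeast (DNA repair pathway); compound treatment; growth inhibition vs vehicle ctrl.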

[2] = NCI Yeast Anticancer Drug Screen. Data for the mec2-1 strain (AID 157); conditions: S. cerevisiae mec2-1 strain, hits give high values
Summary of the method: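 Strain: mec2-1 (DNA repair/cell cycle alteration). Compound exposure, then growth measured; inhibition expressed relative to vehicle.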

[3] = NCI Yeast Anticancer Drug Screen. Data for the sgs1 mgt1 strain (AID 161);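 also: 0% = growth of cultures given vehicle only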; conditions: S. cerevisiae sgs1 mgt1 strain, hits give high values
Summary of the method: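 Test agents were incubated with a DNA-repair-mutant yeast strain. Growth was then read and compared against vehicle-treated controls.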

[4] = NCI Yeast Anticancer Drug Screen. Data for the cln2 rad14 strain (AID 165);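 also: 0% = growth equal to vehicle treated cultures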; conditions: S. cerevisiae cln2 rad14 strain, hits give high values
Summary of the method: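 Compounds are applied to the cln2 rad14 yeast strain, and growth is then compared with that of vehicle-treated cultures to give inhibition.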

[5] = NCI Yeast Anticancer Drug Screen. Data for the bub3 strain (AID 167); conditions: S. cerevisiae bub3 mutant strain, hits give high values
Summary of the method: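 Yeast carrying a defined mutation is treated with each compound, and growth is compared with that of vehicle-exposed cells to give inhibition.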

[6] = NCI Yeast Anticancer Drug Screen. Data for the mlh1 rad18 strain (AID 175); conditions: S. cerevisiae mlh1 rad18 strain growth inhibition, hits give high values
Summary of the method: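 Read-out is yeast growth inhibition, calculated against vehicle-only controls. The compound was applied to a strain engineered with DNA damage repair alterations.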

[7] = at 5.0 µM (retest, dose inferred, filed as 0.5)
[8] = at 50.0 µM (retest, dose inferred, filed as 5.0)

Measured: growth inhibition

CCOC(=O)N(C(=O)c1ccc([As]=O)cc1)C(=O)c1ccc([As]=O)cc1 (stereo not given)
active: [1]; [8] 98% | [1]; at 50.0 µM 99.2% | [2]; [8] 99% | [2]; at 50.0 µM 99.3% | [3]; [8] 100% | [3]; at 50.0 µM 99.5% | [4]; [8] 99% | [4]; at 50.0 µM 99% | [5]; [8] 99% | [5]; at 50.0 µM 89.3% | [6]; [8] 99% | [6]; at 50.0 µM 98.7%
inactive: [1]; [7] 8% | [2]; [7] 5% | [3]; [7] 10% | [4]; [7] -4% | [5]; [7] 11% | [6]; [7] 6%

O=[N+]([O-])/C=C/c1cc2c(cc1Br)OCO2
inactive: [2]; [7] 53% | [4]; [7] 26% | [4]; [8] 62% | [5]; [7] 48% | [6]; [7] 68%
active: [1]; [7] 78% | [1]; [8] 89% | [1]; at 50.0 µM 98.5% | [2]; [8] 89% | [2]; at 50.0 µM 99.2% | [3]; [7] 73% | [3]; [8] 87% | [3]; at 50.0 µM 97.9% | [4]; at 50.0 µM 94.2% | [5]; [8] 89% | [5]; at 50.0 µM 82.5% | [6]; [8] 88% | [6]; at 50.0 µM 98.5%

CCCCCCCCCCCC[As](=O)(O)O
inactive: [1]; [7] 0% | [1]; [8] 31% | [2]; [7] -1% | [2]; [8] 26% | [3]; [7] 7% | [3]; [8] 48% | [4]; [7] -3% | [4]; [8] 46% | [5]; [7] 3% | [5]; [8] 53% | [6]; [7] 6% | [6]; [8] 51%
active: [1]; at 50.0 µM 99.4% | [2]; at 50.0 µM 99.3% | [3]; at 50.0 µM 98.2% | [4]; at 50.0 µM 98.5% | [5]; at 50.0 µM 99.2% | [6]; at 50.0 µM 98.9%

CC12CCC(C)(c3cc(O)c(O)cc31)c1cc(O)c(O)cc12
active: [6]; at 50.0 µM 70.1%
inactive: [1]; [7] -4% | [1]; [8] 4% | [1]; at 50.0 µM 52.3% | [2]; [7] -1% | [2]; [8] -1% | [2]; at 50.0 µM 31.4% | [3]; [7] -1% | [3]; [8] 4% | [3]; at 50.0 µM 37% | [4]; [7] 2% | [4]; [8] 19% | [4]; at 50.0 µM 57.5% | [5]; [7] 4% | [5]; [8] 33% | [5]; at 50.0 µM 43.9% | [6]; [7] -1% | [6]; [8] 22%

O=C(c1ccccc1)c1c(CC(O)c2ccccn2)n(C(=O)c2ccccc2)c2ccccc12 (stereo not given)
active: [1]; [8] 88% | [1]; at 50.0 µM 77.5% | [2]; [8] 75% | [3]; [8] 86% | [3]; at 50.0 µM 82.5% | [4]; [8] 88% | [5]; [8] 93% | [5]; at 50.0 µM 74.2% | [6]; [8] 86% | [6]; at 50.0 µM 84%
inactive: [1]; [7] 6% | [2]; [7] -8% | [2]; at 50.0 µM 46.7% | [3]; [7] 5% | [4]; [7] 12% | [4]; at 50.0 µM 65.7% | [5]; [7] -10% | [6]; [7] 2%

Clc1c(Cl)c(Cl)c([S][Pb]([c]2ccccc2)([c]2ccccc2)[c]2ccccc2)c(Cl)c1Cl
active: [1]; [7] 91% | [1]; [8] 85% | [1]; at 50.0 µM 98.5% | [2]; [7] 96% | [2]; [8] 92% | [2]; at 50.0 µM 98.4% | [3]; [7] 94% | [3]; at 50.0 µM 98.8% | [4]; [7] 84% | [4]; [8] 89% | [4]; at 50.0 µM 97.7% | [5]; [7] 92% | [5]; [8] 96% | [5]; at 50.0 µM 98.5% | [6]; [7] 92% | [6]; [8] 92% | [6]; at 50.0 µM 98.3%
inactive: [3]; [8] 42%

Cc1cc[n+](C2=C(Nc3ccc(Cl)cc3Cl)C(=O)c3ccccc3C2=O)cc1
inactive: [1]; [7] 41% | [2]; [7] -1% | [2]; [8] 58% | [2]; at 50.0 µM 61.5% | [3]; [7] 1% | [3]; [8] 59% | [3]; at 50.0 µM 66.4% | [4]; [7] 4% | [4]; [8] 39% | [4]; at 50.0 µM 40.2% | [5]; [7] 5% | [5]; at 50.0 µM 61.1% | [6]; [7] 4% | [6]; [8] 58%
active: [1]; [8] 90% | [1]; at 50.0 µM 92.3% | [5]; [8] 78% | [6]; at 50.0 µM 81%

CC(C)(C)[CH2][Hg][Cl]
active: [1]; [7] 100% | [1]; [8] 100% | [1]; at 50.0 µM 99.7% | [2]; [7] 100% | [2]; [8] 100% | [2]; at 50.0 µM 99.5% | [3]; [7] 100% | [3]; [8] 99% | [3]; at 50.0 µM 99.5% | [4]; [7] 100% | [4]; [8] 99% | [4]; at 50.0 µM 98.7% | [5]; [7] 100% | [5]; [8] 100% | [5]; at 50.0 µM 99.5% | [6]; [7] 99% | [6]; [8] 99% | [6]; at 50.0 µM 99.5%

CC1(O)CC([CH2][Hg][I])OC([CH2][Hg][I])C1 (stereo not given)
active: [1]; [7] 99% | [1]; [8] 99% | [1]; at 50.0 µM 96.3% | [2]; [7] 99% | [2]; [8] 99% | [2]; at 50.0 µM 98.3% | [3]; [7] 100% | [3]; [8] 99% | [3]; at 50.0 µM 96% | [4]; [7] 99% | [4]; [8] 98% | [4]; at 50.0 µM 98% | [5]; [7] 99% | [5]; [8] 98% | [5]; at 50.0 µM 98.6% | [6]; [7] 99% | [6]; [8] 99% | [6]; at 50.0 µM 91.6%

Cc1ccc(NP(=O)(Oc2ccccc2)N(CCCl)CCCl)cc1 (stereo not given)
active: [1]; at 50.0 µM 74% | [3]; at 50.0 µM 73.5%
inactive: [1]; [7] 11% | [1]; [8] 10% | [2]; [7] -8% | [2]; [8] 10% | [2]; at 50.0 µM 23.9% | [3]; [7] 8% | [3]; [8] 20% | [4]; [7] 30% | [4]; [8] 61% | [4]; at 50.0 µM 56.5% | [5]; [7] 14% | [5]; [8] 32% | [5]; at 50.0 µM 62% | [6]; [7] -10% | [6]; [8] -5% | [6]; at 50.0 µM 54.6%
